# Calls of active or inactive are those of the source.
# Legend:
# [1] = target: Albumin (Bos taurus) (UniProt P02769); test: compounds binding labelled BSA control protein – biochemical, small-molecule microarray, Alexa647 label, 635/667 nm fluorescence, artefact control for SMM control protein annotation, profiling panel (AID 1118); conditions: BSA-A647 binding, fluorescence 635 nm, higher = more signal;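 note: score merges 667 nm emission intensity and signal-to-noise per printed compound spot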
# [2] = probe aXIP binding to arrayed compounds – biochemical, NeuroSMM set, 635/667 nm fluorescence, primary screen (AID 1119); conditions: small-molecule microarray, higher = more signal, called active from +8 up or from −8 down;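 note: probe is the protein aXip251-270 applied at 1 µg/mL to compound-printed slides; binding of probe to printed compounds measured as 667 nm fluorescence plus signal to noise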
# [3] = probe aNOTCH3 binding on compound microarray – biochemical, small-molecule microarray, 635/667 nm fluorescence, primary screen (AID 1120); conditions: higher = more signal;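 note: probe is a biotin-tagged antibody raised against NOTCH3 rather than NOTCH3 protein; score merges spot fluorescence near 667 nm with spot signal to noise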
# [4] = probe aNOTCH2 binding on compound microarray – biochemical, small-molecule microarray, 635/667 nm fluorescence, primary screen (AID 1121); conditions: higher = more signal;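 note: score merges feature fluorescence read at 667 nm with its signal to noise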
# [5] = target: Carbonic anhydrase 2 (Homo sapiens) (UniProt P00918); test: compounds binding carbonic anhydrase 2 – biochemical, small-molecule microarray, Alexa647-labelled CAII, profiling panel (AID 1122); conditions: CAII-A647 binding fluorescence, higher = more signal
# [6] = COS7 lysate on small-molecule microarray, probe aHis, 635 nm (AID 1123); conditions: COS7 cell lysate, fluorescence, higher = more signal;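 note: z-score combines 667nm fluorescence intensity with signal-to-noise per printed compound spot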
# [7] = probe aLAP1 signal on lysate-treated microarray – cell lysate, small-molecule microarray, COS7 lysate, primary screen (AID 1124); conditions: probe aLAP1, fluorescence, higher = more signal;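 note: lysate comes from COS7 cells expressing LAP1 and is applied at 0.3 µg/mL; score merges spot fluorescence near 667 nm with signal-to-noise over triplicate slides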
# [8] = tested on: Sam68 (KHDRBS1); test: compounds binding KHDRBS1 protein – biochemical, small-molecule microarray, 635 nm fluorescence, primary screen (AID 1125); conditions: higher = more signal;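 note: score merges 667 nm channel intensity with signal to noise over triplicate slides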
# [9] = tested on: Chordin-like protein 2 (CHRDL2); test: compounds binding chordin-like 2 – biochemical, small-molecule microarray, 635 nm fluorescence, primary screen (AID 1126); conditions: fluorescence 635 nm, higher = more signal;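 note: printed compound slides probed with Chrdl2 protein at 4 µg/mL for 1 h at 4 C; score merges 667 nm emission intensity with signal to noise over three replicate slides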
# [10] = target: Concanavalin-A (Canavalia ensiformis) (UniProt P02866); test: compounds binding concanavalin A lectin – biochemical, small-molecule microarray, Alexa647 label, 635 nm, artefact control for SMM control protein annotation, primary screen (AID 1127); conditions: ConA-A647 binding fluorescence, higher = more signal;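 note: z combines 667 nm emission intensity with signal-to-noise across three replicate slides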
# Chain of Concanavalin-A (Canavalia ensiformis) (P02866 whole entry, looked up): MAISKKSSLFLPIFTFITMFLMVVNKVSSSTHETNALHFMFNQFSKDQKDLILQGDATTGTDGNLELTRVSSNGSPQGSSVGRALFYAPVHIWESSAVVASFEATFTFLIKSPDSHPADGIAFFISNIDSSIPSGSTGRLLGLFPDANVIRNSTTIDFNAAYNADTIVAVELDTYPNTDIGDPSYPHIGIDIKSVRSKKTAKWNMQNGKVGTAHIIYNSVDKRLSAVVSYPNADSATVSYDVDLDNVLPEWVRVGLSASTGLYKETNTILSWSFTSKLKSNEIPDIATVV
# Chain of Albumin (Bos taurus) (P02769 whole entry, looked up): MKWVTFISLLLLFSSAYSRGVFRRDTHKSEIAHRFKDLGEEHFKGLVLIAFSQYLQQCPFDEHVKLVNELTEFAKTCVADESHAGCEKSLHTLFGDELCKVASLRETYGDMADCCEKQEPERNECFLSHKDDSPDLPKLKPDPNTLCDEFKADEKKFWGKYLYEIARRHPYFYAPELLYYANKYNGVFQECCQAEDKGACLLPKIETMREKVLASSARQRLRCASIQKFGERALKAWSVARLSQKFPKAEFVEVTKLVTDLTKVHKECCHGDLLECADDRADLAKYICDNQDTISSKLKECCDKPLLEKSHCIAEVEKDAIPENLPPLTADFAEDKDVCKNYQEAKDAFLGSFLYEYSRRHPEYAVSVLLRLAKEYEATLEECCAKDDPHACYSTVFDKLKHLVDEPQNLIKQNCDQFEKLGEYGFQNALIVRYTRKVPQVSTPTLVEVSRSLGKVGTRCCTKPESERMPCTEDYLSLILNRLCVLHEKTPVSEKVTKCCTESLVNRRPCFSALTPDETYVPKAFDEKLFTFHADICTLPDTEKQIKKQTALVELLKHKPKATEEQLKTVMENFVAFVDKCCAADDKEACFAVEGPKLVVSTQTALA
Structure (SMILES),composite z-score [1],composite Z-score [2],composite z-score [3],composite z-score [4],composite z-score [5],composite z-score [6],composite z-score [7],composite z-score [8],composite z-score [9],composite z-score [10]
COc1cccc([C@H]2Oc3ccc(OC)cc3C(=NOC[C@@H](C)[C@H](OCc3ccccc3)C(C)C)[C@@H]2O)c1,0.422,0.237 (inactive),-0.162,-0.0512,0.689,0.923,1.37,0.413,-0.269,0.0788
CO[C@H]1COC(=O)CC=C[C@H](C)COC(=O)[C@@H](C)NC(=O)CC=C[C@@H]1C,-0.854,0.842 (inactive),-0.179,-0.14,-0.532,-1.13,0.487,0.339,1.56,-0.582
C=Cc1ccc([C@H]2N[C@H](C(=O)O)CC[C@@H]2C)cc1,0.108,-0.602 (inactive),-0.178,-0.155,0.275,-0.344,0.723,-1.6,0.65,-0.437
CO[C@H]1COC(=O)[C@@H](C)COC(=O)[C@H](C)NC(=O)CC=C[C@H]1C,-0.859,0.111 (inactive),-0.038,-0.0907,-0.328,-0.866,-0.225,0.486,1.27,-0.99
COC(=O)NCC=Cc1nc(CCCO)co1,0.782,0.678 (inactive),-0.0362,-0.153,-0.0958,0.549,0.215,0.559,0.809,0.161
CC(=O)OC[C@H]1O[C@H](C#Cc2ccccc2)C=C[C@@H]1OC(C)=O,0.243,-0.005 (inactive),-0.0328,-0.136,0.0239,0.214,0.17,0.182,0.965,-0.0189
CO[C@H]1COC(=O)[C@@H](Cc2ccccc2)NC(=O)[C@@H](C)COC(=O)CCC[C@@H]1C,0.516,-0.112 (inactive),0.0257,-0.132,-0.248,0.0267,-0.0452,0.179,0.295,-0.171
CCOC(=O)[C@H](Cc1ccccc1)NC(=O)CCC1CC(OC(=O)NCc2cccc3ccccc23)CC2(CCCC(COC(=O)NCC(c3ccccc3)c3ccccc3)O2)O1 (stereo not given in full),0.313,0.793 (inactive),0.062,-0.169,0.394,0.468,-0.0448,0.914,0.203,0.256
COC(=O)CC=C[C@@H](C)[C@@H](C=NOCC[C@@H]1C=C[C@H](OC(C)=O)[C@@H](COC(C)=O)O1)OC,-0.395,0.181 (inactive),-0.0006,-0.115,-0.0197,0.849,-0.0402,0.411,0.432,-0.319
COc1ccc(O[C@@H]2[C@H](O)CO[C@@H]2C=Cc2ccccc2)cc1,-0.0176,0.0831 (inactive),-0.0343,-0.115,-0.053,-0.39,0.0909,0.0255,0.211,0.37
COC(=O)[C@@H]1CC[C@H](C)[C@@H](c2ccc(C)cc2)N1C(=O)c1ccc(C=NOCC[C@@H]2C=C[C@H](OC(C)=O)[C@@H](COC(C)=O)O2)cc1,-0.129,-0.2 (inactive),0.088,-0.1,-0.0127,0.148,-0.552,0.926,0.772,0.658
CO[C@H]1COC(=O)CC=C[C@H](C)[C@@H](OC)COC(=O)[C@H](C)COC(=O)CC=C[C@@H]1C,-1.2,0.559 (inactive),0.0306,-0.133,-0.425,-0.552,0.975,-0.106,1.43,-0.55
CC(C)=CCCC(C)=CCON=C1C[C@@H](O)[C@@H](O)[C@@H]2[C@@H]3C(=O)N(c4ccc(F)cc4F)C(=O)[C@@H]3CC[C@H]12,0.477,-0.356 (inactive),0.164,-0.0662,0.514,1.31,0.402,1.24,0.812,0.629
C[C@@H](c1ccccc1)N1C(=O)[C@H]2[C@H]3[C@H](O)[C@H](O)CC(=O)[C@H]3CC[C@H]2C1=O,0.587,-0.0023 (inactive),-0.367,-0.226,-0.125,0.241,0.567,0.626,0.747,0.336
O=C1[C@H]2[C@H]3[C@H](O)[C@H](O)CC(=NOCc4ccccc4)[C@@H]3CC[C@H]2C(=O)N1Cc1ccc2c(c1)OCO2,0.0462,0.0289 (inactive),0.0306,-0.0131,0.618,-0.0974,-0.0389,-0.0391,0.124,-0.0139
CC(C)(C)N1C(=O)[C@H]2[C@H]3[C@H](O)[C@H](O)CC(=NOCc4ccccc4)[C@H]3CC[C@H]2C1=O,0.0116,-0.491 (inactive),0.0961,-0.057,-0.0598,0.376,0.699,-0.217,0.737,-0.344

Structure (SMILES),composite z-score [1],composite Z-score [2],composite z-score [3],composite z-score [4],composite z-score [5],composite z-score [6],composite z-score [7],composite z-score [8],composite z-score [9],composite z-score [10]
CC(C)=CCCC(C)=CCON=C1C[C@@H](O)[C@@H](O)[C@@H]2[C@@H]3C(=O)N(c4cccc(Oc5ccccc5)c4)C(=O)[C@@H]3CC[C@@H]12,0.633,-0.174 (inactive),-0.0026,-0.0686,0.112,0.956,-0.0676,0.877,0.418,0.0876
CCOC(=O)[C@H](CC(C)C)NC(=O)CCC1CC(OC(=O)NCc2cccc3ccccc23)CC2(CCCC(COC(=O)NCC3CCCCC3)O2)O1 (stereo not given in full),0.14,0.526 (inactive),0.0311,-0.0896,0.392,0.0741,-0.0193,1.29,0.32,1.08
CCc1cc2c(nc1CC)CCN(CCC(C)=NOC[C@H]1O[C@H](c3ccccc3)C=C[C@@H]1Oc1ccc(OC)cc1)C2,0.184,-0.0263 (inactive),-0.0311,-0.155,0.787,0.552,0.056,0.292,-0.0913,0.208
CON=C[C@@H](C)[C@H](OCc1ccccc1)C(C)C,-0.784,-0.47 (inactive),-0.0647,-0.162,-0.269,-0.606,-0.0291,-0.295,0.54,-0.413
CC(C)CCN1CCc2nc(COc3ccccc3)c3c(c2C1)CO[C@@H](C)C3,0.536,0.354 (inactive),-0.0343,-0.0797,0.319,0.965,0.378,0.0676,0.119,0.432
CCOC(=O)NN=C1C[C@@H](O)[C@@H](O)[C@@H]2[C@@H]3C(=O)N(Cc4ccc5c(c4)OCO5)C(=O)[C@@H]3CC[C@H]12,0.717,-0.0189 (inactive),-0.0629,-0.14,0.347,0.926,-0.387,0.364,-0.121,-1.27
O=C1C[C@@H](O)[C@@H](O)[C@@H]2[C@@H]3C(=O)N(Cc4ccccc4)C(=O)[C@@H]3CC[C@@H]12,0.256,0.277 (inactive),-0.0328,-0.12,0.0093,-0.281,0.213,0.63,0.791,0.633
COc1ccc(C#C[C@@H]2C=C[C@H](OC(C)=O)[C@@H](COC(C)=O)O2)cc1,0.18,-0.153 (inactive),-0.0077,-0.153,0.61,0.759,-0.019,0.112,0.867,0.536
C#CCCCON=C1C[C@@H](O)[C@@H](O)[C@@H]2[C@@H]3C(=O)N(c4ccc(F)cc4F)C(=O)[C@@H]3CC[C@@H]12,0.373,-0.302 (inactive),-0.113,-0.0569,-0.15,-0.366,0.202,0.428,0.217,0.505
CCCCC#C[C@@H]1C=C[C@H](Oc2cc(OC)c(OC)c(OC)c2)[C@@H](COC(=O)OCC)O1,0.227,0.0299 (inactive),-0.128,-0.0907,-0.165,-0.642,0.211,-0.25,0.251,-0.0793
CO[C@@H]1COC(=O)[C@@H](C)NC(=O)CC=C[C@@H](C)[C@H](NS(=O)(=O)c2ccc(C)cc2)COC(=O)[C@H](C)NC(=O)CC=C[C@H]1C,-1.05,1.05 (inactive),-0.0647,-0.184,-0.333,-0.634,-0.192,0.643,1.16,-1.05
CCOC(=O)[C@H](CC(C)C)NC(=O)CCC1CC(OC(=O)NCCc2ccc(F)cc2)CC2(CCCC(COC(=O)NCC3CCCCC3)O2)O1 (stereo not given in full),0.424,0.2 (inactive),0.119,-0.203,0.255,2.11,0.0165,0.986,0.618,1.07
O=C(NN=C1C[C@@H](O)[C@@H](O)[C@@H]2[C@@H]3C(=O)N(C[C@@H]4CCCO4)C(=O)[C@@H]3CC[C@H]12)OCc1ccccc1,0.534,0.42 (inactive),0.0522,-0.0081,-0.273,0.109,-0.0716,-0.534,-0.187,0.305
O=c1n(-c2ccccc2)c(=O)n2n1CC[C@@H]1C(=NOCc3ccccc3)[C@H]3O[C@H]3[C@@H](O)[C@@H]12,-0.101,0.371 (inactive),-0.179,-0.189,0.745,-0.539,-0.289,-0.712,-0.0034,-0.073
COC(=O)CC=C[C@@H](C)[C@H](OCc1cccc(-c2ccccc2)c1)C1CCCCC1,0.0024,0.369 (inactive),-0.195,-0.109,0.942,-0.159,0.0206,-0.679,1.23,0.923

# Source: PubChem BioAssay
